# Data taken from PubChem BioAssay AID1439 (NMMLSC, 2008).
# The whole screen tested about 220,000 compounds, of which about 770 (0.35%) were called active. About 15% were inconclusive and are not listed. No stated cut-off is given here; in the data, active means binding response below about 49% or above about 150%; inconclusive means no clear call, values can overlap the other calls; inactive means in between. The sample as a whole holds a higher share of actives than the screen did.
# Target: Guanine nucleotide-binding protein G(o) subunit alpha (Homo sapiens) (UniProt P09471)
# Sequence (P09471 whole entry, looked up): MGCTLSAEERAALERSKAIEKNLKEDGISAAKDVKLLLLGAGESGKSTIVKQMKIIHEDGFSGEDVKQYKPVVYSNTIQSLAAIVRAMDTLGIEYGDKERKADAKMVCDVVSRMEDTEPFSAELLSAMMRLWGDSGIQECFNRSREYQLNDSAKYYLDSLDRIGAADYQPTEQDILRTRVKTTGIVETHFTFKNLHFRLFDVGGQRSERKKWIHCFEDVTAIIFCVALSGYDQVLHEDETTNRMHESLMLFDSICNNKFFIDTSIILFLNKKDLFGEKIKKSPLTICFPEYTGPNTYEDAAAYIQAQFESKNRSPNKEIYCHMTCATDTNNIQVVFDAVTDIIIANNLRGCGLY
# Assay: compounds changing RGS7 association with Galphao – biochemical, multiplexed bead flow cytometry, primary screen (AID 1439);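 further: fluorescent Galphao held in activated GDP-AlF4 state binding bead-coupled RGS7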
# Details: at 10 µM, actives lie on both sides
row,Compound,binding response (% of control)
1,N#C/C(C(=S)Nc1ccccc1)=C1/NN=C(N2CCOCC2)N1c1ccccc1,97.6% (inactive)
2,Cc1ccc(-c2cc(C(F)(F)F)n3ncc(C(=O)N4CCCCC4c4cccnc4)c3n2)cc1 (stereo unspecified),100% (inactive)
3,CN1CCN(C(CNS(=O)(=O)c2cccs2)c2cccnc2)CC1 (stereo unspecified),-9.98% [inhibitor] (active)
4,CN(c1ccccc1)c1ccc(/C=c2\s/c(=C(/C#N)C(=O)C(C)(C)C)n(Cc3ccco3)c2=O)cc1,421% (active)
5,Cc1ccc2[nH]c(=O)c(CN(CC3COCCO3)C(=O)Nc3ccccc3C)cc2c1 (stereo unspecified),102% (inactive)
6,O=C(COc1ccc(-c2ccccc2)cc1)NN=C1CCCC1,108% (inactive)
7,CN(C)C(=O)CSc1n[nH]c(-c2ccco2)n1,107% (inactive)
8,CCOC(=O)c1ccc(N2C(=O)CC(N3CCN(C(=O)c4ccccc4)CC3)C2=O)cc1 (stereo unspecified),99.4% (inactive)
9,CC(=O)NC(Cc1ccc(F)c(F)c1)C(=O)NC1CCN(C(=O)c2ccc(C)cc2)CC1 (stereo unspecified),95.6% (inactive)
10,Cc1ccc(S(=O)(=O)N(C)CC(=O)NC2CCCC2)cc1,98.3% (inactive)
11,CCOC(=O)C1=C(C)NC(=O)N(C(C)=O)C1c1ccc(Cl)cc1 (stereo unspecified),104% (inactive)
12,COC(=O)C1=C(C)N(c2ccc(C)cc2)/C(=C/c2ccc(O)cc2)C1=O,104% (inactive)
13,Cc1ccc(S(=O)(=O)CC(=O)Nc2c(C)n(C)n(-c3ccccc3)c2=O)cc1,95.9% (inactive)
14,CCOc1cc(C(=O)N2CCc3cc(OC)c(OC)cc3C2)ccc1OC(F)F,159% (active)
15,CCCNC(=O)c1c(Cl)cnn1-c1ccc(C)cc1,96.6% (inactive)
16,CCOc1ccc(S(=O)(=O)Nc2nccs2)cc1,101% (inactive)
17,CCOC(=O)c1sc(/N=C/C2=C(O)CC(C)(C)CC2=O)c(C(=O)OCC)c1C,107% (inactive)
18,CCOC(=O)c1oc2c(CN3CCN(C)CC3)c(O)ccc2c(=O)c1-c1ccc(Br)cc1,318% (active)
19,CCCCOC(=O)Cn1c(=N)n(CCN(CC)CC)c2ccccc21,165% (active)
20,c1ccc2c(NC3C4CC5CC(C4)CC3C5)nc(N3CCOCC3)nc2c1 (stereo unspecified),100% (inactive)
21,CS/C(=C\[N+](=O)[O-])Nc1ccc(C)cc1,106% (inactive)
22,Cc1cc(C)n2nc(C(=O)N(C)C(c3ccccc3)c3ccccc3)nc2n1,99% (inactive)
23,CCOC(=O)CSc1nc2c(sc(=S)n2CCc2ccccc2)c(=O)n1Cc1ccco1,113% (inactive)
24,Cn1c(Cn2nnc3ccccc32)nnc1SCC(=O)c1ccccc1F,103% (inactive)
25,COCC(C)n1c(C)cc(C(=O)COc2ccc(C)nc2[N+](=O)[O-])c1C (stereo unspecified),100% (inactive)
26,CCCn1nnnc1NC(=O)COc1ccc(Cl)cc1C,17.1% [inhibitor] (active)
